PubChem BioAssay (NCATS)
Several values for one entry are separate records, joined by “and”; a condition that tells them apart may be missing. Equal entries are not always repeated. Results filed as inconclusive are left out. Activity calls are given as the source filed them. Calls come from the whole dose curve; as a rule, active = well fitted cell-killing curve with a large enough effect; inconclusive = small, poorly fitted or top-dose-only effect; inactive = flat fitted curve, though single readings scatter.

Test: Quantitative highthroughput screen to assess conditional lethalithy of NOMO1 cells grown in RPMI1640 with untreated serum (RPMI+s) (AID 1963876);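 note: 100% = DMSO wells and 0% = empty wells without cells; nearly all actives have a fitted effect of over 35% in size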
Settings: NOMO1 AML cells in RPMI+serum, CellTiter-Glo viability, 48 h; series mostly up to 45.8 µM; viability: at the top concentration
In short: (§1)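 Each medium arm—HPLM with 10% dialyzed FBS, or RPMI1640 with 5 mM glucose and 10% untreated or dialyzed FBS—was screened against an 11-point, 3-fold compound titration for 48 h at 37 °C, with CellTiter-Glo luminescence as endpoint.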
In the case of `C#CCN(C)[C@H](C)Cc1ccccc1`, the “viability” value is reported as 97.7% (inactive). With `Cn1c(CCCC(=O)O)nc2cc(N(CCCl)CCCl)ccc21` the “viability” value was 99.8% (inactive). With `CCCC(C)(COC(N)=O)COC(=O)NC(C)C` (stereo not given) the “viability” value was 95.9% (inactive). For `O=C(Oc1ccc([N+](=O)[O-])cc1)N1CCN(Cc2cccc(Oc3ccccc3)c2)CC1`, the “viability” value was 98.2% (inactive).

Test: Quantitative highthroughput screen to assess conditional lethalithy of P12 Ichikawa cells grown in RPMI1640 with dialyzed fetal bovine serum (RPMI+ds) (AID 1963880);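 note: 100% = DMSO wells and 0% = empty wells on each plate; nearly all actives have a fitted effect of over 35% in size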
Settings: ATP luminescence, 48 h; Potency: P12-Ichikawa viability; series mostly up to 45.8 µM; viability: at the top concentration
In short: as §1
For `CN1CCN(C(=O)O[C@H]2c3nccnc3C(=O)N2c2ccc(Cl)cn2)CC1`, the “viability” value was 90% (inactive). For `C#CCN(C)[C@H](C)Cc1ccccc1`, the “viability” value was 96.9% (inactive). With `CCCC(C)(COC(N)=O)COC(=O)NC(C)C` (stereo not given) the “viability” value was 105% (inactive).

Test: Cellular viability qHTS for adrenocortical cancer (ACC) cell line SW-13 (AID 1963989);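 note: cells grown in serum-free medium with ITS supplement; % is set by controls: 0 for no effect and ±100 for the full control effect; nearly all actives have a fitted effect of over 65% in size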
Settings: SW-13 ACC cells viability, CellTiter-Glo, 48 h; activity (max response): stronger effect = lower value
In short: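 IC50 and maximal-response values come from four-parameter logistic fits of titration data. SW-13 cells in serum-free medium received compounds (up to 46 uM final) for 48 h before CellTiter-Glo luminescence.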
For `CN1CCN(C(=O)O[C@H]2c3nccnc3C(=O)N2c2ccc(Cl)cn2)CC1`, the activity (max response) was 9.33% (inactive). With `C#CCN(C)[C@H](C)Cc1ccccc1` the activity (max response) was 4.66% (inactive) and -4.85% (inactive). In the case of `Cn1c(CCCC(=O)O)nc2cc(N(CCCl)CCCl)ccc21`, the activity (max response) is reported as 2.81% (inactive) and -9.72% (inactive). With `CCCC(C)(COC(N)=O)COC(=O)NC(C)C` (stereo not given) the activity (max response) was 8.8% (inactive).

Test: Cellular viability qHTS for adrenocortical cancer (ACC) cell line NCI-H295R (AID 1963990);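 note: 0% = DMSO only wells and -100% = full killing with cytotoxic reference compound; nearly all actives have a fitted effect of over 60% in size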
Settings: CellTiter-Glo ATP luminescence, 48 h; series mostly up to 46.1 µM; activity change, negative = viability loss: at the top concentration
In short: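 Adrenocortical carcinoma cells, suspended at 300 000 cells/mL in serum-free DMEM plus ITS, rested overnight before pin transfer of compound. After two days' incubation, ATP-dependent luminescence was recorded and curve-fitted.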
In the case of `CN1CCN(C(=O)O[C@H]2c3nccnc3C(=O)N2c2ccc(Cl)cn2)CC1`, the “activity change, negative = viability loss” value is reported as -2.62% (inactive). In the case of `C#CCN(C)[C@H](C)Cc1ccccc1`, the “activity change, negative = viability loss” value is reported as -4.27% (inactive). With `Cn1c(CCCC(=O)O)nc2cc(N(CCCl)CCCl)ccc21` the “activity change, negative = viability loss” value was -27.5% (inactive). For `CCCC(C)(COC(N)=O)COC(=O)NC(C)C` (stereo not given), the “activity change, negative = viability loss” value was -12.7% (inactive).
